Measurements from PubChem BioAssay.
Calls of active or inactive are those of the source.

Columns and labels:
[1] = binders of probe aFSTL3 on microarray, primary screen, stem cell growth factor project, biochemical, small-molecule microarray, fluorescence 635/667 (AID 1064); conditions: higher = more signal;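 note: measures binding of the biotinylated anti-FSTL3 antibody to printed compounds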
[2] = binders from COS7 lysate, DM2A8 probe, primary screen, torsin A project, cell lysate, small-molecule microarray, fluorescence 635/667 (AID 1065); conditions: higher = more signal, COS7 lysate expressing mutant human TOR1A
[3] = binders of probe aFGF2 on microarray, primary screen, stem cell growth factor project, biochemical, small-molecule microarray, fluorescence 635/667 (AID 1067); conditions: higher = more signal;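 note: measures binding of biotinylated aFGF2 protein to printed compounds on slides; z-score merges feature fluorescence and signal-to-noise across triplicate slides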
[4] = binders of probe aFGF10 on microarray, primary screen, stem cell growth factor project, biochemical, small-molecule microarray, fluorescence 635/667 (AID 1071); conditions: higher = more signal;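 note: score merges 667 nm spot intensity and signal to noise from triplicate slides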
[5] = target: Neurogenic locus notch homolog protein 2 (Homo sapiens) (UniProt Q04721); assay: Notch2 binders on small-molecule microarrays, primary screen, biochemical, small-molecule microarray, 635 nm fluorescence, stem cell growth factors (AID 1073); conditions: Notch2 binding, higher = more signal
Chain of Neurogenic locus notch homolog protein 2 (Homo sapiens) (Q04721 whole entry, looked up, canonical isoform): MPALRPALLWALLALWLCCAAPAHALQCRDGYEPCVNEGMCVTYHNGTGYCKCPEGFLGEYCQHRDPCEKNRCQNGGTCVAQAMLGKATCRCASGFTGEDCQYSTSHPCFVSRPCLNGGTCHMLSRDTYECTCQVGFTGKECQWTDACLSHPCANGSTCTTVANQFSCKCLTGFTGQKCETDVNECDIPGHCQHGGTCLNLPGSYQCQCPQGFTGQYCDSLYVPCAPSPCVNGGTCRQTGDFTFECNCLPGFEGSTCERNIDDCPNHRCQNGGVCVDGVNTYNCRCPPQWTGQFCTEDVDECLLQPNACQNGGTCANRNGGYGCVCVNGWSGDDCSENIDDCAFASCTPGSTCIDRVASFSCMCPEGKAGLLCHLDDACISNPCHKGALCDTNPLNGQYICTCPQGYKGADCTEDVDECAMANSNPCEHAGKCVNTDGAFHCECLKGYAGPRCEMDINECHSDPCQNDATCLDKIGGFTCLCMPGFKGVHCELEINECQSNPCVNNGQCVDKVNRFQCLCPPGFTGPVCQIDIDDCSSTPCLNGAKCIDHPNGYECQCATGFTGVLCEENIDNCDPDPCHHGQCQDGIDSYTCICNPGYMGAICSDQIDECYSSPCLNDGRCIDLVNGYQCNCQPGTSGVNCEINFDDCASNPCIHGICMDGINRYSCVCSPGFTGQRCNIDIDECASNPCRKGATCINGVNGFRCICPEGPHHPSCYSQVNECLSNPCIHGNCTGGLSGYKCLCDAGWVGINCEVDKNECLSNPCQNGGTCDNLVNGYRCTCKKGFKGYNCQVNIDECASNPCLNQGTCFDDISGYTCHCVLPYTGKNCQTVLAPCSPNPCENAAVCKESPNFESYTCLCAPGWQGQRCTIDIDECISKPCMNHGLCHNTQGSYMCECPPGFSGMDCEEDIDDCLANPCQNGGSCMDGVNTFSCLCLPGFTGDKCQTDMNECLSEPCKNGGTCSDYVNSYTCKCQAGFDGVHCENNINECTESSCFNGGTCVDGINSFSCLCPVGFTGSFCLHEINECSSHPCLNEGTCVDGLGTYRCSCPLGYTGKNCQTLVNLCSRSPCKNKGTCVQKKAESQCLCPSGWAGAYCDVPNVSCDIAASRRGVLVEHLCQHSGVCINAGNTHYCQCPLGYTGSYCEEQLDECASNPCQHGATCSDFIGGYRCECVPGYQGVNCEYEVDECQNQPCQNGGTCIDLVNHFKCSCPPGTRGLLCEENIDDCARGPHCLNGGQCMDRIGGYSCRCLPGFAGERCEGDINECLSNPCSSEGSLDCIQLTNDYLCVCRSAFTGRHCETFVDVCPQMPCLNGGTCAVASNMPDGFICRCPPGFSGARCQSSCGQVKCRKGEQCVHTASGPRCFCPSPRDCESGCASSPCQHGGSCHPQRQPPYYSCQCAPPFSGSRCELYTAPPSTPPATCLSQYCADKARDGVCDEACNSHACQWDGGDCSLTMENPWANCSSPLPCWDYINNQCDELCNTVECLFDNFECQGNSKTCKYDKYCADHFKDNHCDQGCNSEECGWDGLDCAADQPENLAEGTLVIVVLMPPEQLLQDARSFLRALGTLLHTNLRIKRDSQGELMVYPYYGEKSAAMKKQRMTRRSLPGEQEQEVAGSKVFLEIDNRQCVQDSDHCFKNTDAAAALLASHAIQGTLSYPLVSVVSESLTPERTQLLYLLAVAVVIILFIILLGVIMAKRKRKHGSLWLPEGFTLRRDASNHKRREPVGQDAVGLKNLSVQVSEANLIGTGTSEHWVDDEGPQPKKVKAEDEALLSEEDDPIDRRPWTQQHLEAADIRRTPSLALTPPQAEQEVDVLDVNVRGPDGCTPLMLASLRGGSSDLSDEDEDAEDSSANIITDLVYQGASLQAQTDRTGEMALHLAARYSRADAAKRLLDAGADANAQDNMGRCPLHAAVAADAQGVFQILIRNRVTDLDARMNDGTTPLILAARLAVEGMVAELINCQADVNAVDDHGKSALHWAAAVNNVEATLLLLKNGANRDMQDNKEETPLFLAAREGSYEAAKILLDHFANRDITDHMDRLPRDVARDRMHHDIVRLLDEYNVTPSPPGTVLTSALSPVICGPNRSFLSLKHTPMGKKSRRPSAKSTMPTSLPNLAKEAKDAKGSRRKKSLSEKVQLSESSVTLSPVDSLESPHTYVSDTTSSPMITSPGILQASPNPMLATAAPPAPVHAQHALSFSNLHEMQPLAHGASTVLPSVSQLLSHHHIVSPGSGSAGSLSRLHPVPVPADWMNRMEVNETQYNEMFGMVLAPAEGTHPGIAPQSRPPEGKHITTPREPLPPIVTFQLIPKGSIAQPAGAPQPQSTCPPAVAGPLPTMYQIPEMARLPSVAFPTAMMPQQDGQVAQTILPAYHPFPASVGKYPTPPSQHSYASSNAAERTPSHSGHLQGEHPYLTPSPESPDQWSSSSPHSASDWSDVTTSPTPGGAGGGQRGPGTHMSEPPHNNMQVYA

[6] = target: Pro-neuregulin-1, membrane-bound isoform (Homo sapiens) (UniProt Q02297); assay: NRG1 binders on small-molecule microarrays, primary screen, psychiatric disease protein project, biochemical, small-molecule microarray, fluorescence 635/667 (AID 1075); conditions: NRG1 binding, 635 nm fluorescence, higher = more signal;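 note: score combines 667 nm spot fluorescence with signal to noise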
Chain of Pro-neuregulin-1, membrane-bound isoform (Homo sapiens) (Q02297 whole entry, looked up, the tested form may be a part, canonical isoform): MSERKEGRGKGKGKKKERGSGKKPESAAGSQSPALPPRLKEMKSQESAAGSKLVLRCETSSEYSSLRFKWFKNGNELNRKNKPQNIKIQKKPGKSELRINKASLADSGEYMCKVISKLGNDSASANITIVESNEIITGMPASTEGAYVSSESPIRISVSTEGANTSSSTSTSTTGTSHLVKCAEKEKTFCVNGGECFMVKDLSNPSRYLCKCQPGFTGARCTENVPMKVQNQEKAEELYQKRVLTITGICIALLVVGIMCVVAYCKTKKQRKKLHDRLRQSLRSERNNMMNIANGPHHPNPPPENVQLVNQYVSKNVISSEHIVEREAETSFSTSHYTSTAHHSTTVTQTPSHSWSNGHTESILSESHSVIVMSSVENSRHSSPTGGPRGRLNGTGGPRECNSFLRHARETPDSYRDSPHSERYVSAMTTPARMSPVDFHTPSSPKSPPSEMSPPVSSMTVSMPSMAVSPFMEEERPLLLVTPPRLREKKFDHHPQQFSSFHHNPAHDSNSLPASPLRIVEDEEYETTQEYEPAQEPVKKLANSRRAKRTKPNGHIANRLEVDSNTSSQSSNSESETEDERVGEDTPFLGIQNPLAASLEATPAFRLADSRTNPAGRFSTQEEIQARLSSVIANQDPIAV

[7] = tested on: Neuregulin-1 EGF-like domain; assay: binders of neuregulin-1 EGF-like domain, primary screen, biochemical, small-molecule microarray, 635 nm fluorescence (AID 1081); conditions: small-molecule microarray binding, higher = more signal;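 note: binding of the protein to compounds printed on small-molecule microarray slides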
[8] = FRG1 promoter luciferase signal modulators, primary screen, FRG1 inhibition for FSHD, cell-based, C2C12 myotubes, firefly/Renilla luciferase, luminescence (AID 1084); conditions: higher = more signal, called active from +8 up or from −8 down
[9] = binders of probe aFST on microarray, primary screen, stem cell growth factor project, biochemical, small-molecule microarray, fluorescence 635/667 (AID 1086); conditions: higher = more signal;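 note: score merges 667 nm fluorescence with signal-to-noise of each printed compound spot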
[10] = binders of probe aHhip on microarray, primary screen, stem cell growth factor project, biochemical, small-molecule microarray, fluorescence 635/667 (AID 1087); conditions: higher = more signal;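 note: score merges spot fluorescence at 667nm with spot signal to noise ratio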
[11] = tested on: PRMT1 (protein arginine N-methyltransferase 1); assay: PRMT1 binders on small-molecule microarrays, primary screen, biochemical, small-molecule microarray, 635 nm fluorescence (AID 1088); conditions: small-molecule microarray binding, higher = more signal;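 note: binding of Prmt1 protein to compounds spotted on small-molecule microarray slides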
[12] = yeast growth modulation, basal conditions, primary screen, YJM789 clinical isolate, OD600, 24 h (AID 1089);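 note: growth of clinical yeast isolate S. cerevisiae YJM 789 seeded 1000 cells per well; test concentration not given here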; conditions: S. cerevisiae YJM789 growth, higher = more signal, called active from +8 up or from −8 down
[13] = fission yeast growth modulation, primary screen, strain 972, OD600, 24 h, no modulator (AID 1090);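 note: basal condition with compound alone and no growth modifier present; test concentration not given here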; conditions: S. pombe 972 growth, higher = more signal, called active from +8 up or from −8 down
[14] = S. cerevisiae growth modulation with rapamycin, primary screen, strain BY4716, OD600, 96 h (AID 1091); conditions: higher = more signal, called active from +8 up or from −8 down; note: test concentration not given here
[15] = target: Torsin-1A-interacting protein 2 (Homo sapiens) (UniProt Q8NFQ8); assay: LULL1 binders on small-molecule microarray, primary screen, cell lysate, human LULL1 lysate, 635/667 nm fluorescence (AID 1092); conditions: hLULL1 lysate binding, 635 nm fluorescence, higher = more signal;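 note: probe is lysate of COS7 cells overexpressing human LULL1; score merges per-feature 667 nm fluorescence with signal-to-noise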
Chain of Torsin-1A-interacting protein 2 (Homo sapiens) (Q8NFQ8 whole entry, looked up): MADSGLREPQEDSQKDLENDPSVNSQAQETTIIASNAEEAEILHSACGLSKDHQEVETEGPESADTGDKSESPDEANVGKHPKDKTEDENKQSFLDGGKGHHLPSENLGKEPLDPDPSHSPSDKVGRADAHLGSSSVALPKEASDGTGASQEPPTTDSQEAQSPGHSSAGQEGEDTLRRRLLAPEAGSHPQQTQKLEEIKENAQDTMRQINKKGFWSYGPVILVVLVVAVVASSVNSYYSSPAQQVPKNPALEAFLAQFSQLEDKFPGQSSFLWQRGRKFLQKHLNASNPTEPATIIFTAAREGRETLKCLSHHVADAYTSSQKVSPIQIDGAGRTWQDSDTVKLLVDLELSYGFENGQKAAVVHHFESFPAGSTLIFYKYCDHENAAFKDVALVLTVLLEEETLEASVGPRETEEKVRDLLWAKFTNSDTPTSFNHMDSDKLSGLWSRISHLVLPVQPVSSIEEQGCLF

[16] = E. coli growth modulation, two-sided OD650, primary screen, E. coli filamentation project, strain DRC41, 24 h (AID 1093); conditions: OD650, 24 h, higher = more signal, called active from +8 up or from −8 down;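 note: MC1000 strain lacking acrAB efflux and sulA so SOS filamentation is blocked; test concentration not given here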
[17] = small-molecule microarray binders of probe aLefty2, primary screen, biochemical, biotinylated probe, 635/667 nm fluorescence (AID 1094); conditions: higher = more signal;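 note: score merges spot fluorescence near 667 nm with spot signal-to-noise ratio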
[18] = tested on: Noggin (protein binding on small-molecule microarray); assay: Noggin binders on small-molecule microarray, primary screen, biochemical, 635/667 nm fluorescence (AID 1095); conditions: 635 nm fluorescence, higher = more signal;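 note: score merges 667 nm feature fluorescence with signal to noise over triplicate slides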
[19] = target: Neurogenic locus notch homolog protein 3 (Homo sapiens) (UniProt Q9UM47); assay: NOTCH3 binders on small-molecule microarray, primary screen, biochemical, 635/667 nm fluorescence (AID 1096); conditions: NOTCH3 binding, 635 nm fluorescence, higher = more signal
[20] = small-molecule microarray binders of probe aEGFR, primary screen, biochemical, biotinylated probe, 635/667 nm fluorescence (AID 1097); conditions: higher = more signal;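 note: probe is a biotinylated anti-EGFR antibody binding compounds printed on slides; score combines fluorescence near 667 nm and signal to noise of each spot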

| Compound | composite z-score [1] | composite z-score [2] | composite z-score [3] | composite z-score [4] | composite z-score [5] | composite z-score [6] | composite z-score [7] | z-score [8] | composite z-score [9] | composite z-score [10] | composite z-score [11] | z-score [12] | z-score [13] | z-score [14] | composite z-score [15] | z-score [16] | composite z-score [17] | composite z-score [18] | composite z-score [19] | composite z-score [20] |
| --- | --- | --- | --- | --- | --- | --- | --- | --- | --- | --- | --- | --- | --- | --- | --- | --- | --- | --- | --- | --- |
| CC(C)(C)OC(=O)CC[C@]1(C(=O)O)N=C(c2ccc(OCCCO)cc2)O[C@H]1c1ccccc1CN=[N+]=[N-] | -0.169 | -0.246 | 0.0911 | 0.113 | 0.261 | 1 | 1.45 | 2.04 (inactive) | 0.794 | -0.409 | -0.619 | 0.832 (inactive) | 0.291 (inactive) | -0.683 (inactive) | 2 | 0.275 (inactive) | -0.0991 | -0.465 | 0.168 | -0.103 |
| CCCC[C@@H]1C[C@H]1[C@@H](NC(=O)c1ccccc1)c1ccc(Cl)cc1 | 1.22 | -0.657 | -0.196 | -2.08 | -2 | -0.596 | 1.36 | 1.62 (inactive) | -0.833 | -0.134 | -1.36 | 0.222 (inactive) | -1.96 (inactive) | -2.01 (inactive) | 0.0826 | -1.49 (inactive) | -0.204 | -2.06 | -1.77 | -0.421 |
| CC1CC/C=C\[C@H]2OC34C=CCN(CCN5CCOCC5)C(=O)[C@H]3N(CCO)C(=O)[C@@H]4C2C(=O)O1 (stereo not given in full) | 0.507 | -0.342 | 0.013 | -0.105 | -0.807 | -0.917 | -0.376 | -0.322 (inactive) | -0.421 | -0.4 | -0.623 | -0.962 (inactive) | 0.0701 (inactive) | 0.005 (inactive) | -0.144 | 1.25 (inactive) | -0.103 | -0.982 | -0.43 | -0.196 |
| COC(=O)c1c(CC[C@@H](CO)NC(=O)N[C@H](Cn2cc(-c3ccccc3C)nn2)C(C)C)oc(C(C)=O)c1C(=O)OC | -0.157 | -1.08 | -0.129 | 0.415 | -1.18 | 0.638 | 0.309 | 0.87 (inactive) | -0.205 | 0.145 | -0.469 | -0.147 (inactive) | -0.644 (inactive) | 0.467 (inactive) | -0.351 | 0.537 (inactive) | -0.29 | -0.0001 | -0.465 | -0.218 |
| COC(=O)[C@@]1(Cc2ccc(OC)cc2)[C@H]2c3cc(C(=O)N(C)C)n(Cc4nc5ccccc5[nH]4)c3C[C@H]2CN1C(=O)c1ccccc1 | 0.0732 | -0.401 | 0.212 | 0.874 | 1.76 | 1.82 | 1.23 | -1.62 (inactive) | 1.09 | 0.147 | 0.777 | 0.591 (inactive) | 1.49 (inactive) | 6.95 (inactive) | 3.61 | -0.648 (inactive) | 0.3 | 0.493 | 1.02 | 0.329 |
| COC(=O)[C@@]1(Cc2ccccc2)[C@H]2c3cc(C(=O)N4CCCC4)n(Cc4ccsc4Br)c3C[C@H]2CN1C(=O)c1ccccc1 | 0.166 | -0.411 | 0.281 | 0.682 | 1.72 | 1.46 | 1.18 | -0.444 (inactive) | 1.51 | 0.155 | 0.12 | 0.333 (inactive) | 1.22 (inactive) | 1.35 (inactive) | 3.43 | -0.575 (inactive) | 0.41 | -0.142 | 1.05 | 0.272 |
| [N-]=[N+]=NCc1ccccc1C[C@@]1(C(=O)N2CCCCC2)N=C(c2ccc(OCCCO)cc2)O[C@@H]1c1ccccc1N=[N+]=[N-] | 0.167 | 0.101 | -0.204 | 0.229 | 1.49 | 1.38 | 1.05 | -3 (inactive) | 0.227 | 0.0505 | 0.422 | -0.64 (inactive) | 0.832 (inactive) | 4.02 (inactive) | 1.73 | 1.17 (inactive) | -0.0591 | 0.244 | 0.923 | 0.0923 |
| NCCCCCCNC(=O)[C@@H]1C[C@@H]2C(=O)N3CCC[C@H]3C(=O)N2[C@@H]1c1ccc(O)cc1 | 0.327 | -0.055 | -0.0006 | 0.0841 | 0.337 | 1.9 | 1.18 | 0.15 (inactive) | 1.1 | 0.154 | 1.25 | -0.723 (inactive) | -1.22 (inactive) | -0.476 (inactive) | 2.02 | -1.03 (inactive) | -0.0912 | 1.58 | 0.494 | -0.0568 |
| COCCOC(=O)N1C(=O)[C@@]2(c3cc(C#CC4(O)CCCCCC4)ccc31)[C@H](C(N)=O)[C@H]1C(=O)O[C@H](c3ccccc3)[C@H](c3ccccc3)N1[C@@H]2c1ccccc1OCCO | 0.591 | 1.71 | 0.121 | 0.859 | 1.25 | 0.735 | 1.3 | 0.129 (inactive) | 0.239 | 0.141 | 1.54 | 1.53 (inactive) | -0.0153 (inactive) | 4.1 (inactive) | 2.49 | 0.58 (inactive) | -0.484 | 1.09 | 1.08 | 0.445 |
| C=CCOC(=O)[C@H]1[C@@H]2C(=O)O[C@@H](c3ccccc3)[C@@H](c3ccccc3)N2[C@@H](c2ccc(OCCOC(=O)[C@H]3C[C@H]4C(=O)N[C@@H](Cc5ccccc5)C(=O)N4[C@H]3c3ccc(O)cc3)cc2)[C@]12C(=O)Nc1ccc(I)cc12 | 0.558 | 0.412 | -0.0093 | 0.979 | 0.779 | 0.932 | 1.21 | 0.808 (inactive) | 2.17 | -0.582 | 1.55 | 0.827 (inactive) | 1.36 (inactive) | 3.95 (inactive) | 2.39 | -0.305 (inactive) | -0.0267 | 1.69 | 1.05 | -0.118 |
